MPTP block: blocks calcium-induced mitochondrial swelling; isolated mouse mitochondria, Ca2+ swelling absorbance, 30 min; inhibition, % at 10 µM; actives 1.4% (n = 360,000); AID 602449;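 active = inhibition of 50% or more, scaled per plate between neutral and stimulator controls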
FAS-TE inh: blocks the thioesterase domain of human fatty acid synthase. inhibition, % at 15 µM. actives 0.67% (n = 360,000). recombinant FAS-TE, OMFH fluorogenic substrate, fluorescence endpoint. P49327;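 active = compounds whose normalised, plate-corrected inhibition of enzyme fluorescence in the single-dose primary screen is 50% or more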
GRIN3A LBD mod: modulators (binders) of human NR3A ligand-binding domain; NR3A LBD differential scanning fluorimetry, Tm shift; 0% = protein alone, 100% = glycine-bound protein; Tm shift relative to glycine control, % at 25 µM; actives 2.5% (n = 340,000);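 active = melting temperature shift of at least 10% of the positive control shift, at one fixed dose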
MIN6 prolif: MIN6 beta-cell proliferation induction; AID 2380; MIN6 cells proliferation, ATPlite luminescence, 48 h; cells starved in 0.2% serum; 100% = growth in 10% serum; actives 0.29% (n = 330,000); proliferation, % at 10 µM;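 active = compounds whose signal lies at least 3.5 SD above the mean of all wells on their plate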
pCIP destab: lowers stability of the mouse p/CIP coactivator protein; Q05BA5; F442A p/CIP-EGFP cells, EGFP fluorescence, 16 h; decrease of EGFP signal, % at 10 µM; actives 0.01% (n = 290,000);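 active = EGFP signal decrease of at least 30% at 10 µM or well 3 SD below plate mean, unless failing retest; inactive = the rest, including hits failing retest or dose response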
FAS-TE conf: FAS thioesterase (human) inhibition, confirmation. AID 624325. shares compounds with FAS-TE inh. inhibition, % at 15 µM. recombinant FAS-TE, OMFH fluorogenic substrate, fluorescence. actives 45% (n = 2,300);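 active = compounds inhibiting the enzyme by at least 50% at 15 µM in any one of the replicates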
Large screens that a line does not name were inactive (follow-up assays come after a bar, where shown). Most compounds without a hit are left out; they make up all but 4.1% or so of the library.

Cc1ccc(SCc2ccc(C(=O)Nc3cccc([N+](=O)[O-])c3C)cc2)cc1	FAS-TE inh 51 | FAS-TE conf inactive
O=C(/C=C/c1cccc([N+](=O)[O-])c1)N1CCN(S(=O)(=O)c2cccs2)CC1	FAS-TE inh 77 | FAS-TE conf 83
COc1ccc(C2=C(C=Nc3c(C)n(C)n(-c4ccccc4)c3=O)C(c3ccccc3C)c3ccccc3O2)cc1OC (stereo not given)	FAS-TE inh 83.9 | FAS-TE conf inactive
O=C(CN1C(=O)c2ccc([N+](=O)[O-])cc2C1=O)NCCC1=CCCCC1	FAS-TE inh 54.0 (no result: pCIP destab) | FAS-TE conf 54.1
Cc1cc(C)n2c(Nc3ccc4c(c3)OCCO4)c(CCc3ccccc3)nc2n1	none (no result: GRIN3A LBD mod, MIN6 prolif, pCIP destab)
O=c1c2[nH]c3ccccc3c2ncn1CCCn1ccnc1	none
Cc1ccccc1NCC(=O)N/N=C/c1ccc([N+](=O)[O-])cc1	none
COc1ccc([C@@H]2[C@@H]3C(=O)N(C(C)(C)C)C(=O)[C@@H]3[C@]3(Cc4ccccc4)C(=O)N(c4ccc(C)cc4)C(=O)N23)cc1	none (no result: pCIP destab)
CCN1C[C@@H]2[C@@H]3C(=O)N(Cc4ccccc4)C(=O)[C@@H]3[C@](C)(C1=O)N2C(=O)c1ccc(F)cc1	none (no result: MIN6 prolif, pCIP destab)
C/C(=N\NS(=O)(=O)c1ccc(Cl)c([N+](=O)[O-])c1)c1cc2ccccc2o1	FAS-TE inh 54 | FAS-TE conf 59
C[C@]12C(=O)N(c3ccc(Cl)cc3)C(=O)N1[C@@H]1c3ccccc3OC[C@@H]1[C@H]2c1ccccc1	FAS-TE inh 55 (no result: pCIP destab) | FAS-TE conf inactive
COc1ccccc1Cc1c(-c2cccc(Br)c2)nc2c(C)cc(Br)cn12	none (no result: GRIN3A LBD mod, MIN6 prolif, pCIP destab)
O=C1OCCN1C(=O)[C@H]1[C@H](c2ccc(F)cc2)C(c2ccc(F)cc2)=NN1c1ccc(Br)cc1	FAS-TE inh 84 | FAS-TE conf inactive
COC(=O)c1ccccc1NC(=S)N(Cc1ccc2c(c1)OCO2)Cc1cc2cc(OC)ccc2[nH]c1=O	FAS-TE inh 68 | FAS-TE conf inactive
CC(=O)N1N=C(c2cccc([N+](=O)[O-])c2)OC1c1ccc(Cl)cc1Cl (stereo not given)	FAS-TE inh 53.3 | FAS-TE conf inactive
CCCCn1nnnc1C(c1ccccc1)N1CCN(C(=O)c2ccco2)CC1 (stereo not given)	none (no result: GRIN3A LBD mod, MIN6 prolif, pCIP destab)
CCCS(=O)(=O)NC(=O)C1(C)CCN(C(=O)/C=C/c2ccccc2)C1 (stereo not given)	none (no result: GRIN3A LBD mod, MIN6 prolif, pCIP destab)
O=C(Nc1cccc(F)c1)C1CCCCC1	none (no result: pCIP destab)
COc1ccc(-c2nc(-c3ccccc3)c(-c3cc([N+](=O)[O-])ccc3C)[nH]2)cc1OC	none
CCOC1=C2CN(S(=O)(=O)c3ccc(C)cc3)[C@@H](c3cccc4ccccc34)C[C@H]2[C@H]2C(=O)N(c3ccccc3)C(=O)[C@H]2C1	FAS-TE inh 88 (no result: GRIN3A LBD mod, MIN6 prolif, pCIP destab) | FAS-TE conf inactive
CCC(C)[C@H](N)C(=O)N[C@H]1CCC2C3CC=C4C[C@@H](O)CC[C@]4(C)C3CC[C@@]21C (stereo not given in full)	none (no result: GRIN3A LBD mod, MIN6 prolif, pCIP destab)
N#Cc1cc(-c2ccccc2)nc(Oc2ccc(Cl)cc2)n1	FAS-TE inh 65 | FAS-TE conf 53
COc1cc(/C=C(\C#N)c2nc3ccccc3[nH]2)cc(Br)c1OCc1ccc(F)cc1	none
Cc1ccccc1Cn1c(C)nc2ccc([N+](=O)[O-])cc2c1=O	FAS-TE inh 61 | FAS-TE conf 51
S=c1[nH]nc(-c2cc(-c3ccccc3)n[nH]2)n1/N=C/c1ccc(Cl)cc1	none
CNc1cc(C)c(C#N)c2nc3ccccc3n12	none
Cc1c(NC(=O)C(C)OC(=O)c2cc(-c3cccc4ccccc34)nc3ccccc23)c(=O)n(-c2ccccc2)n1C (stereo not given)	FAS-TE inh 72.9 | FAS-TE conf inactive
CC(NC(=S)N1CCOCC1)c1ccccc1 (stereo not given)	none
C[C@]12C(=O)N(c3ccc(C(F)(F)F)cc3)C(=O)N1[C@H]1c3ccccc3OC[C@@H]1[C@H]2c1ccccc1	FAS-TE inh 82 (no result: pCIP destab) | FAS-TE conf inactive
Oc1c(Cl)c(Cl)c2ncccc2c1Cl	none (no result: MIN6 prolif, pCIP destab)
